Each structure is given as a SMILES string. Results filed as inconclusive are left out. A call without a number means that no potency is given here. Activity calls are given as the source filed them. Calls follow the shape of the dose curve; as a rule, active = well fitted activation curve with a large enough effect in the repeat runs; inconclusive = weak or mixed curves; inactive = flat fitted curve, though single readings scatter.

This assay in a line: A CellTox Green Cytotoxicity Assay to monitor cytotoxicity in HEK293 cells - 32 hour (AID 1224881). Also: nearly all actives have a fitted effect of over 40% in size. Conditions: CellTox Green fluorescence; series mostly up to 76.8 µM. An excerpt:
National Center for Advancing Translational Sciences [NCATS]
NIH Chemical Genomics Center [NCGC]
U.S. Environmental Protection Agency [EPA]
National Institutes of Environmental Health Sciences [NIEHS]
National Toxicology Program [NTP]
Cell-based models are critical for drug discovery. Determining the natural cytotoxic effects resulting from test compounds is an essential research activity. A CellTox Green Cytotoxicity Assay to monitor cytotoxicity in real time of continues cell culture during 40 hours of the compound treatment was used to screen Tox21 10K library compounds in Hek293 cells. CellTox Green Cytotoxicity Assay is a nonlytic, homogeneous, biofluorescent method to measure cytotoxicity in cell culture after experimental manipulation. The assay system uses a proprietary asymmetric cyanine dye that is excluded from viable cells but preferentially stains the dead cell's DNA. […] Viable cells produce no appreciable increases in fluorescence. Therefore, the fluorescence signal produced by the binding interaction with dead cell DNA is proportional to cytotoxicity.
The mixture of Hek293 cell suspension and reagents were dispensed at 600cells/6 ul/well in 1536-well tissue culture treated black solid bottom plates using a Multidrop dispenser. After the assay plates were incubated at a 37 C/5% CO2 incubator for 5 hours, 23 nL of compounds dissolved in DMSO, positive and negative controls was transferred to the assay plate by a pintool work station. The plates were incubated at 37 C for 40 hours. The fluorescence intensity were measured at 0h, 8h, 16h, 24h, 32h and 40h time points using ViewLux plate reader during compound treatment.
Consider `C[C@@H]1CN(c2c(F)c(N)c3c(=O)c(C(=O)O)cn(C4CC4)c3c2F)C[C@H](C)N1`, for which the cytotoxicity increase was 5.84% [at 15.8 µM] (inactive).
Regarding `NNS(=O)(=O)c1ccc(Oc2ccc(S(=O)(=O)NN)cc2)cc1`, the Potency entry is “inactive”.
On the same count and under the same terms, the result for `NS(=O)(=O)c1cc(-c2nn[nH]n2)c(NCc2cccs2)cc1Cl` reads “inactive”; that for `CNCCC(Oc1ccccc1OC)c1ccccc1` (stereo not given), “inactive”; that for `O=C(Cl)c1cccc([N+](=O)[O-])c1`, “inactive”.
The same measure, in the same setting: next, `COc1ccc(S(=O)(=O)Nc2nnc(CC(C)C)s2)cc1`: “inactive”; `O=S(=O)(O)C(F)(F)F`: “inactive”; `CCCS(=O)c1ccc2nc(NC(=O)OC)[nH]c2c1` (stereo not given): “inactive”.
Same read-out and setting: the result for `CC(C)NCC(O)COc1ccc(CCOCC2CC2)cc1` (stereo not given) reads “inactive”.
As for `CC1=CC(=O)CC(C)(C)C1=O`, the Potency entry is “inactive”.
The same measure, in the same setting: the result for `FC(F)(F)C(F)(F)C(F)(F)C(F)(F)C(F)(F)C(F)(F)C(F)(F)C(F)(F)Br` reads “inactive”.
The same measure, in the same setting: next, `O=c1[nH]cnc2c1ncn2[C@@H]1O[C@H](CO)[C@@H](O)[C@H]1O`: “inactive”.
The same measure, in the same setting: next, `CCCCCCOc1ccc(N)cc1`: “inactive”.
With `CCN(O)CC`, the Potency entry is “inactive”.
Same read-out and setting: next, `NC(=O)NS(=O)(=O)c1ccc(Cl)cc1`: “inactive”; `Cc1c(-c2ccccc2)oc2c(C(=O)OCCN3CCCCC3)cccc2c1=O`: “inactive”; `CC1CN(c2ccccc2)NC1=O` (stereo not given): “inactive”.
The same measure, in the same setting: the result for `NC/C=C/C(=O)O` reads “inactive”; that for `CCOc1ccc(OCC)c(Cl)c1`, “inactive”.
On to `CC(=O)Oc1cc(C(C)C)c(OCCN(C)C)cc1C`, for which the Potency entry is “inactive”.
As for `CC[C@H]1CC[C@H](NCc2cc3c(cc2OC)[C@H]2C[C@H]2C(=O)N3C)[C@H](c2ccccc2)N1`, the Potency entry is “inactive”.
Still for that read-out and setting: the result for `c1ccc(CN(CC2=NCCN2)c2ccccc2)cc1` reads “inactive”.
For `CCc1cc(Cl)c(OC)c(C(=O)NC[C@@H]2CCCN2CC)c1O`, the Potency entry was “inactive”.
Still for that read-out and setting: the result for `ClC(Cl)Cl` reads “inactive”; that for `CCCC(CCC)(C(=O)OCC)C(=O)OCC`, “inactive”.
On the same count and under the same terms, next, `CC1(C)S[C@@H]2[C@H](NC(=O)C(C(=O)O)c3ccccc3)C(=O)N2[C@H]1C(=O)O` (stereo not given in full): “inactive”; `O=CCCc1ccccc1`: “inactive”.
Regarding `CCOC(=O)NCCC[Si](OCC)(OCC)OCC`, the Potency result was “inactive”.
Consider `O=C1C=CC(=O)O1`, for which the Potency result was “inactive”.
Still for that read-out and setting: next, `CCOC(=O)c1ccccc1O`: “inactive”; `O=Cc1ccc(O)c(O)c1O`: “inactive”; `FC(F)(F)C(Cl)(Cl)Cl`: “inactive”.
Same read-out and setting: next, `Cn1cnc2c(F)c(Nc3ccc(Br)cc3Cl)c(C(=O)NOCCO)cc21`: “inactive”.
Same read-out and setting: the result for `CCCCCCn1c(=O)c2c(ncn2C)n(C)c1=O` reads “inactive”; that for `COc1ccccc1OCC(O)COC(N)=O` (stereo not given), “inactive”; that for `Nc1ccc2ccccc2c1S(=O)(=O)O`, “inactive”.
For `C1CCOC1`, the Potency result was “inactive”.
Same read-out and setting: the result for `O=C1CCCCC1C1CCCCC1` (stereo not given) reads “inactive”.
Still for that read-out and setting: the result for `Cc1cc2c(s1)Nc1ccccc1N=C2N1CCN(C)CC1` reads “inactive”.
As for `CCC/C=C/CO`, the Potency entry was “inactive”.

Source of the values: PubChem BioAssay (Tox21).
